Test results: ChEMBL document CHEMBL3433997, “St. Jude Leishmania screening dataset” (2016)

Biological target: Hexose transporter 1 (Plasmodium falciparum) (UniProt O97467)
Assay: ST_JUDE_LEISH: Cytotoxicity at 2uM final concentration against transgenic Leishmania Mexicana promastigotes LmPfHT that are glucose transport deficient and complemented with the Plasmodium falciparum hexose transporter. Activity is measured by DNA content using SYBR green in vitro
Type: functional

| SMILES | inhibition [%] |
| --- | --- |
| Nc1cccc(CNCc2ccc(-c3cccc(-c4nc5cc(F)ccc5[nH]4)c3)cc2)c1 | -1.11 |
| OCC1CCN(Cc2cccc(C#Cc3cc4ncnc(Nc5ccc(OCc6cccc(F)c6)c(Cl)c5)c4s3)n2)CC1 | 8.82 |
| CC12CN3CC(C)(CN(C1)C3c1cc(Br)ccc1O)C2O (stereo not given) | -1.64 |
| COc1cccc(-c2csc(C(=O)NCC3CCN(Cc4ccc(C(C)(C)C)cc4)C3)c2)c1 (stereo not given) | -1.27 |
| Cc1[nH]c(C)c(-c2ccc(-c3ccc(OC(F)(F)F)cc3)cc2)c(=O)c1Cl | 3.77 |
| CN(C)CCOc1cc(NC(=O)Nc2ccc3c(c2)CCCC3=O)ccc1I | 7.25 |
| N#Cc1ccc(-c2ccc(C(=O)NCCCCN3CCC(c4ccc5c(c4OCC(N)=O)CCCC5)CC3)cc2)cc1 | 0.2 |
| Cc1cc(-c2cc(Cl)ccc2Cl)no1 | 0.03 |
| Cc1cc(C)n(-c2nc(Nc3cccc(C(F)(F)F)c3)nc(-n3nc(C)cc3C)n2)n1 | -3.09 |
| CCCc1cc(Cc2cnc(N)nc2N)c2cccnc2c1OC | 4.01 |
| CN(C)Cc1ccc(-c2ccc3c(Nc4ccc(Oc5ccccc5)cc4)ccnc3c2)o1 | 0.83 |
| NCCCNc1ccc(-c2ccc(NC(=O)Nc3cc(C(F)(F)F)ccc3F)cc2)cn1 | 2.81 |
| O=C(C1CCCCC1)N1CCOC(CCN2CCC(c3ccccc3)CC2)(c2ccc(Cl)c(Cl)c2)C1 (stereo not given) | 16.1 |
| CN(C)Cc1ccc(-c2cc3ncnc(Nc4ccc(OCc5cccc(F)c5)c(Cl)c4)c3s2)[nH]1 | 2.49 |
| CCCO[C@H](C(=O)OC)[C@@H](CC1Cc2ccccc2C1)C(=O)NCCC1=CCCCC1 | 1.34 |
| CCCN(CCC)C(=O)c1cc(C(=O)N[C@@H](Cc2ccccc2)[C@H](O)CNCc2cccc(C(F)(F)F)c2)cc(N2CCCCS2(=O)=O)c1 | -0.49 |
| Cc1ccc(CNC(=O)[C@H](CCCN)Nc2nc(Nc3ccccc3)ncc2C)cc1 | 0.93 |
| CC(C)CCOc1ccc(NC(=O)c2cccs2)cc1 | 5.81 |
| CCOC(=O)c1c(CCc2ccc(C(F)(F)F)cc2)nc2c(c1-c1ccc(C(=O)N[C@@H](C)c3ccncc3)cc1)C(=O)N1CCC[C@@H]21 | 1.31 |
| Cc1cc(C)cc(OCC(O)CN(CCN2CCOCC2)C(=O)Nc2ccc(Br)cc2)c1 (stereo not given) | 9.85 |

| SMILES | inhibition [%] |
| --- | --- |
| CCN(CC)CCN(Cc1ccc(-c2ccc(C(F)(F)F)cc2)cc1)C(=O)c1c[nH]c2ccc(Br)cc12 | 1.01 |
| CC(C)[C@H](NC(=O)c1ccc(O)c(-c2ccc(Cl)c(Cl)c2)c1)C(=O)NCCN1CCOCC1 | 4.31 |
| c1cncc(CCNCc2ccc(-c3ccc(CNC4Cc5ccccc5C4)cc3)cc2)c1 | 3.57 |
| N#Cc1ccc(NC2(C(=O)N3CCN(c4cccc(Cl)c4)CC3)CC2)c2ccccc12 | 2.36 |
| CCN(CC)S(=O)(=O)c1ccc(C=CC(=O)Nc2cc(Cl)ccc2N2CCOCC2)cc1 | 4.63 |
| Cc1c(CNCCCNc2nc3ccncc3[nH]2)sc(Br)c1Br | -2.83 |
| N#Cc1ccc(-c2ccc(OCC(O)CN3CCCN(Cc4cccc(O)c4Cl)CC3)cc2)cc1 (stereo not given) | 0.72 |
| C=C[C@H]1CN(CCCCCCC)CC[C@H]1CC(O)Cc1ccnc2cc(O)c(OC)cc12 (stereo not given in full) | -0.12 |
| Clc1ccc2c(Cl)c(CNCCCNc3nc4ccccc4[nH]3)[nH]c2c1 | 0.94 |
| O=C(NCCCN1CCC(N2CCCCC2)CC1)c1ccc2nc(N3CCCCC3)sc2c1 | 8.39 |
| COc1ccc(Cl)cc1N1CCN(CCCNC(=O)c2ccc(-c3nc4cc5ccccc5cc4[nH]3)c(F)c2)CC1 | 3.41 |
| CN1CCC(C(=O)N(Cc2ccc(-c3ccc(CNCCc4ccc(S(C)(=O)=O)cc4)cn3)cc2)C2Cc3ccccc3C2)CC1 | -0.29 |
| CCOc1cccc(C2c3c(oc4ccccc4c3=O)C(=O)N2CCN(CC)CC)c1 (stereo not given) | 2.93 |
| N#Cc1ccccc1S(=O)(=O)N1CCCC(CNC(=O)[C@H](CC2CCCCC2)NC(=O)c2cc3ccccc3s2)C1 (stereo not given in full) | 2.15 |
| NC1CCCN(Cc2cccc(-c3ccc(-c4nc5cc(F)ccc5[nH]4)cc3)c2)C1 (stereo not given) | 3.14 |
| N=C(N)c1ccc(-c2cc3ccc(C(=N)N)cc3[nH]2)cc1 | 62.2 |
| CC(C)Cc1cn(-c2nc(-c3nc4ccccc4[nH]3)cs2)c2ccncc12 | 6.3 |
| NCCCCc1c(-c2ccc(Cl)c(Cl)c2)[nH]c2ccc(Cl)cc12 | -1.68 |
| CN(C)CCNCc1cccc(-c2ccc3c(Nc4ccc(Oc5ccccn5)cc4)ccnc3c2)c1 | 1.4 |
| Cc1ccc(-c2nnc3c4ccccc4c(C)nn23)cc1S(=O)(=O)N1CCN(CCO)CC1 | 0.96 |
